# Data taken from PubChem BioAssay AID1159580 (chemical genetic matrix, 2015).
# About 2,000 (36%) of roughly 5,500 compounds were called active. Not shown: some 18% with an inconclusive outcome. Some of the results follow. Values without a mark were called inactive. Cut-off read from the data, not from the text of the source: active = normalized growth mostly below about 0.91 (no sharp cut-off); inconclusive = no clear call, values can overlap the other calls; inactive = mostly above about 0.92.
# Test: chemical genetic growth profiling, strain panel (AID 1159580);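 note: tested at 20 µM; growth read once vehicle control cultures reached saturation at 30 °C; 1 = growth at the plate median or of vehicle wells; lower values mean less growth of the strain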
# Conditions: growth OD
compound,measurement,setting,value
C=CCc1ccc(O)c(OC)c1,normalized growth,"S. cerevisiae deletion strains, locus YJL187C, strain SWE1, stronger effect = lower value",0.999
same,normalized growth,"S. cerevisiae deletion strains, locus YJR043C, strain POL32, stronger effect = lower value",0.913
same,normalized growth,"S. cerevisiae deletion strains, locus YJR066W, strain TOR1, stronger effect = lower value",0.973
same,normalized growth,"S. cerevisiae deletion strains, locus YJR075W, strain HOC1, stronger effect = lower value",0.885
same,normalized growth,"S. cerevisiae deletion strains, locus YKL009W, strain mrt4, stronger effect = lower value",0.998
same,normalized growth,"S. cerevisiae deletion strains, locus YKL068W, stronger effect = lower value",0.923 (active)
same,normalized growth,"S. cerevisiae deletion strains, locus YKL085W, strain MDH1 (second series), stronger effect = lower value",0.894 (active)
same,normalized growth,"S. cerevisiae deletion strains, locus YKL085W, strain MDH1, stronger effect = lower value",0.894 (active)
same,normalized growth,"S. cerevisiae deletion strains, locus YKL160W, strain elf1, stronger effect = lower value",1.02
same,normalized growth,"S. cerevisiae deletion strains, locus YKR001C, strain vps1, stronger effect = lower value",0.813 (active)
same,normalized growth,"S. cerevisiae deletion strains, locus YKR026C, strain gcn3, stronger effect = lower value",0.989
same,normalized growth,"S. cerevisiae deletion strains, locus YKR091W, strain srl3, stronger effect = lower value",0.992
same,normalized growth,"S. cerevisiae deletion strains, locus YLL001W, strain dnm1, stronger effect = lower value",1.02
same,normalized growth,"S. cerevisiae deletion strains, locus YLL026W, stronger effect = lower value",0.989
same,normalized growth,"S. cerevisiae deletion strains, locus YLL041C, strain sdh2, stronger effect = lower value",0.989
same,normalized growth,"S. cerevisiae deletion strains, locus YLR027C, strain aat2, stronger effect = lower value",0.99
same,normalized growth,"S. cerevisiae deletion strains, locus YLR039C, strain RIC1, stronger effect = lower value",0.605 (active)
same,normalized growth,"S. cerevisiae deletion strains, locus YLR058C, strain SHM2, stronger effect = lower value",0.949
same,normalized growth,"S. cerevisiae deletion strains, locus YLR102C, strain apc9, stronger effect = lower value",0.95
same,normalized growth,"S. cerevisiae deletion strains, locus YLR113W, strain HOG1, stronger effect = lower value",0.962
same,normalized growth,"S. cerevisiae deletion strains, locus YLR221C, strain rsa3, stronger effect = lower value",1.01
same,normalized growth,"S. cerevisiae deletion strains, locus YLR258W, strain gsy2, stronger effect = lower value",1.01
same,normalized growth,"S. cerevisiae deletion strains, locus YLR262C, strain YPT6 (second series), stronger effect = lower value",0.998
same,normalized growth,"S. cerevisiae deletion strains, locus YLR262C, strain YPT6, stronger effect = lower value",0.674
same,normalized growth,"S. cerevisiae deletion strains, locus YLR268W, strain sec22, stronger effect = lower value",1.01
same,normalized growth,"S. cerevisiae deletion strains, locus YLR320W, strain mms22, stronger effect = lower value",0.996
same,normalized growth,"S. cerevisiae deletion strains, locus YLR330W, strain CHS5, stronger effect = lower value",0.885 (active)
same,normalized growth,"S. cerevisiae deletion strains, locus YLR342W, strain FKS1 (second series), stronger effect = lower value",0.888
same,normalized growth,"S. cerevisiae deletion strains, locus YLR342W, strain FKS1, stronger effect = lower value",0.999
same,normalized growth,"S. cerevisiae deletion strains, locus YLR357W, strain rsc2, stronger effect = lower value",0.992
same,normalized growth,"S. cerevisiae deletion strains, locus YLR370C, strain arc18, stronger effect = lower value",0.997
same,normalized growth,"S. cerevisiae deletion strains, locus YLR371W, strain rom2, stronger effect = lower value",0.692 (active)
same,normalized growth,"S. cerevisiae deletion strains, locus YLR384C, strain iki3, stronger effect = lower value",0.991
same,normalized growth,"S. cerevisiae deletion strains, locus YLR418C, strain cdc73, stronger effect = lower value",0.799 (active)
same,normalized growth,"S. cerevisiae deletion strains, locus YML016C, strain PPZ1, stronger effect = lower value",0.91 (active)
same,normalized growth,"S. cerevisiae deletion strains, locus YML032C, strain rad52, stronger effect = lower value",0.93
same,normalized growth,"S. cerevisiae deletion strains, locus YML120C, strain ndi1, stronger effect = lower value",1.03
same,normalized growth,"S. cerevisiae deletion strains, locus YML124C, strain tub3, stronger effect = lower value",0.917 (active)
same,normalized growth,"S. cerevisiae deletion strains, locus YMR058W, strain fet3, stronger effect = lower value",1
same,normalized growth,"S. cerevisiae deletion strains, locus YMR078C, strain ctf18, stronger effect = lower value",0.917
same,normalized growth,"S. cerevisiae deletion strains, locus YMR125W, strain sto1, stronger effect = lower value",0.965
same,normalized growth,"S. cerevisiae deletion strains, locus YMR129W, stronger effect = lower value",0.984
same,normalized growth,"S. cerevisiae deletion strains, locus YMR205C, strain PFK2, stronger effect = lower value",0.995
same,normalized growth,"S. cerevisiae deletion strains, locus YMR223W, strain ubp8, stronger effect = lower value",0.936
same,normalized growth,"S. cerevisiae deletion strains, locus YMR231W, strain pep5, stronger effect = lower value",0.983
same,normalized growth,"S. cerevisiae deletion strains, locus YMR307W, strain GAS1, stronger effect = lower value",1
same,normalized growth,"S. cerevisiae deletion strains, locus YNL067W, strain RPL9B, stronger effect = lower value",0.97
same,normalized growth,"S. cerevisiae deletion strains, locus YNL071W, strain lat1, stronger effect = lower value",0.959
same,normalized growth,"S. cerevisiae deletion strains, locus YNL153C, strain GIM3, stronger effect = lower value",0.991
same,normalized growth,"S. cerevisiae deletion strains, locus YNL183C, strain NPR1, stronger effect = lower value",0.928
same,normalized growth,"S. cerevisiae deletion strains, locus YNL209W, strain ssb2, stronger effect = lower value",0.999
same,normalized growth,"S. cerevisiae deletion strains, locus YNL233W, strain BNI4, stronger effect = lower value",0.901
same,normalized growth,"S. cerevisiae deletion strains, locus YNL248C, strain rpa49, stronger effect = lower value",1
same,normalized growth,"S. cerevisiae deletion strains, locus YNL250W, strain rad50, stronger effect = lower value",0.924
same,normalized growth,"S. cerevisiae deletion strains, locus YNL271C, strain bni1, stronger effect = lower value",0.931
same,normalized growth,"S. cerevisiae deletion strains, locus YNL298W, strain CLA4, stronger effect = lower value",0.995
same,normalized growth,"S. cerevisiae deletion strains, locus YNL307C, strain MCK1, stronger effect = lower value",0.932
same,normalized growth,"S. cerevisiae deletion strains, locus YNL322C, strain KRE1 (second series), stronger effect = lower value",0.993
same,normalized growth,"S. cerevisiae deletion strains, locus YNR049C, strain mso1, stronger effect = lower value",0.988
same,normalized growth,"S. cerevisiae deletion strains, locus YNR052C, strain pop2, stronger effect = lower value",1.01
same,normalized growth,"S. cerevisiae deletion strains, locus YOL012C, strain htz1",0.778
same,normalized growth,"S. cerevisiae deletion strains, locus YOL147C, strain pex11, stronger effect = lower value",0.939
same,normalized growth,"S. cerevisiae deletion strains, locus YOR001W, strain rrp6, stronger effect = lower value",1.01
same,normalized growth,"S. cerevisiae deletion strains, locus YOR061W, strain CKA2, stronger effect = lower value",0.948
same,normalized growth,"S. cerevisiae deletion strains, locus YOR069W, strain VPS5, stronger effect = lower value",0.948
same,normalized growth,"S. cerevisiae deletion strains, locus YOR070C, strain gyp1, stronger effect = lower value",0.996
same,normalized growth,"S. cerevisiae deletion strains, locus YOR080W, strain dia2, stronger effect = lower value",0.989
same,normalized growth,"S. cerevisiae deletion strains, locus YOR083W, strain WHI5, stronger effect = lower value",1.04
same,normalized growth,"S. cerevisiae deletion strains, locus YOR106W, strain vam3, stronger effect = lower value",1.04
same,normalized growth,"S. cerevisiae deletion strains, locus YOR136W, strain idh2, stronger effect = lower value",0.992
same,normalized growth,"S. cerevisiae deletion strains, locus YOR144C, strain elg1, stronger effect = lower value",0.937
same,normalized growth,"S. cerevisiae deletion strains, locus YOR184W, strain ser1, stronger effect = lower value",0.973
same,normalized growth,"S. cerevisiae deletion strains, locus YOR231W, strain MKK1, stronger effect = lower value",0.982
same,normalized growth,"S. cerevisiae deletion strains, locus YOR265W, strain rbl2, stronger effect = lower value",0.999
same,normalized growth,"S. cerevisiae deletion strains, locus YOR270C, strain vph1, stronger effect = lower value",0.964
same,normalized growth,"S. cerevisiae deletion strains, locus YOR290C, strain snf2, stronger effect = lower value",0.986
same,normalized growth,"S. cerevisiae deletion strains, locus YOR316C, strain cot1, stronger effect = lower value",0.939
same,normalized growth,"S. cerevisiae deletion strains, locus YPL051W, strain arl3, stronger effect = lower value",1.02
same,normalized growth,"S. cerevisiae deletion strains, locus YPL078C, strain atp4, stronger effect = lower value",1.01
same,normalized growth,"S. cerevisiae deletion strains, locus YPL106C, strain sse1, stronger effect = lower value",0.948
same,normalized growth,"S. cerevisiae deletion strains, locus YPL240C, strain hsp82, stronger effect = lower value",0.993
same,normalized growth,"S. cerevisiae deletion strains, locus YPL256C, strain CLN2, stronger effect = lower value",0.973
same,normalized growth,"S. cerevisiae deletion strains, locus YPR119W, strain clb2, stronger effect = lower value",0.916 (active)
same,normalized growth,"S. cerevisiae deletion strains, locus YPR141C, strain kar3, stronger effect = lower value",0.879 (active)
same,normalized growth,"S. cerevisiae deletion strains, locus YPR163C, strain tif3, stronger effect = lower value",0.969
same,normalized growth,"S. cerevisiae deletion strains, locus YPR167C, strain met16, stronger effect = lower value",0.947
same,normalized growth,"S. cerevisiae deletion strains, strain wtn01, stronger effect = lower value",0.988
same,normalized growth,"S. cerevisiae strains, strain wild type, stronger effect = lower value",0.95
